According to PubChem BioAssay AID1117361 (Southern Research Institute, 2015):
Hit rate of the full screen: of about 3,600 compounds, about 900 (25%) were called active. How the calls were made is not given here. Not all results are given here. Potency and affinity values are given separately.

Target: Protein Tat (Human immunodeficiency virus type 1 group M subtype B (isolate HXB2)) (UniProt P04608)
Assay: inhibitors of Tat binding to TAR RNA, dose response, counter-screen for Vif-APOBEC3G degradation inhibitor project, biochemical, fluorescence polarization, FAM-labeled TAR RNA (AID 1117361)
Settings: outcome: dose series up to 100 µM unless noted; series mostly up to 100 µM; inhibition: at the top concentration

SMILES | inhibition | outcome
CCc1ccc(C(=O)Nc2ccc(S(=O)(=O)Nc3nc(C)cc(C)n3)cc2)o1 | 8.11% (inactive) | 
CCn1ncc(Br)c1C(=O)Nc1sc2c(c1C(N)=O)CCC2 | 14.2% (inactive) | 
O=C(NC12CC3CC(CC(C3)C1)C2)c1ccc(S(=O)(=O)N2CCOCC2)cc1 |  | inactive
CCOC(=O)CNC(=O)Cn1cnc2c(nnn2-c2ccc(F)cc2)c1=O | 1.67% (inactive) | 
Cc1nc2nc(COc3ccccc3)[nH]n2c(=O)c1Cc1ccccc1 |  | inactive
O=c1cc2c(n[nH]1)CCCC2 | 7.43% (inactive) | 
O=C(Nc1cccc(Cl)c1)C1=Cc2cc(Cl)ccc2OC1 |  | inactive
Cc1nc(NC(=O)/C=C/c2ccccc2)sc1C(=O)Nc1ccccc1 | 4.73% (inactive) | 
CCN(CC)S(=O)(=O)c1cccc(NC(=O)/C=C/c2cccc([N+](=O)[O-])c2)c1 | 6.14% (inactive) | 
COc1ccc(NC(=O)/C=C/c2ccc(S(=O)(=O)N3CCOCC3)cc2)cc1 |  | inactive
Cc1ccc(NC(=O)/C=C\C(=O)O)c([N+](=O)[O-])c1 |  | inactive
O=C(CSc1ncnc2ccccc12)Nc1cccc(S(=O)(=O)N2CCOCC2)c1 | 0.82% (inactive) | 
Cc1sc2nc(SCC(=O)N3CCOCC3)[nH]c(=O)c2c1C |  | inactive
Cc1cc(C)cc(C(=O)N2CCC(C(N)=O)CC2)c1 | 6.76% (inactive) | 
O=C(CNS(=O)(=O)c1ccccc1)OCC(=O)c1ccc(OC(=O)c2ccccc2)cc1 |  | inactive
O=C1CCc2cc(S(=O)(=O)NC(Cc3ccccc3)C(=O)NCC3CCCO3)ccc2N1 (stereo not drawn) | 7.43% (inactive) | 
NC(=O)c1nsnc1-c1ccccc1O |  | inactive
CC1C=CC=CC=CC=CC=CC=CC=CC(OC2OC(C)C(O)C(N)C2O)CC2OC(O)(CC(O)CC(O)C(O)CCC(O)CC(O)CC(=O)OC(C)C(C)C1O)CC(O)C2C(=O)O (stereo not drawn) | 25.1% (inactive) | 
COc1ccc(S(=O)(=O)N(C)Cc2cccs2)cc1Br | 0.68% (inactive) | 
O=C(OCn1nnc2ccccc2c1=O)C1=COCCO1 | 0.68% (inactive) | 
CC(=O)Nc1ccc(N=Nc2ccccc2)cc1 |  | inactive
O=C(NCCNC(=O)c1cc(OCC(F)(F)F)ccc1OCC(F)(F)F)Nc1cccc(C(F)(F)F)c1 | 2.73% (inactive) | 
Cc1cc(-c2ccccc2)nc(Oc2ccc(C(C)(C)C)cc2)c1S(C)(=O)=O | 2.73% (inactive) | 

SMILES | inhibition | outcome
CCc1nnc(NC(=O)CSc2nnc(Cc3ccccc3)n2-c2ccc(OC)cc2)s1 |  | inactive
COc1ccc(C(=O)NC2CC3CCCC(C2)N3CC(C)C)cc1 (stereo not drawn) | 5.59% [at 50 µM] (inactive) | 
COc1ccc(CN2CCNC(=O)C2CC(=O)NC2CCCC2)cc1OC (stereo not drawn) | 11.7% (inactive) | 
C=C1Cn2c(nnc2-c2ccc(Cl)cc2)S1 | 3.38% (inactive) | 
Cc1ccc(C)c(OCCC(=O)Nc2ccccc2C(=O)NC2CC2)c1 |  | inactive
CCC1CCC2(CC1)NC(=O)N(CC(=O)Nc1ccc(OC)c(Cl)c1)C2=O (stereo not drawn) | 0.82% (inactive) | 
Cc1ccc2c(Cl)cc(Cl)c(OCC(=O)NCc3ccco3)c2n1 | 2.03% (inactive) | 
CC(C)(C)NC(=O)COC(=O)c1cc(S(=O)(=O)N2CCCCC2)ccc1N1CCOCC1 | 14.2% (inactive) | 
CCOCCCNC(=O)c1ccccc1Br |  | inactive
O=C1[C@@H]2CSCN2C(=O)CN1CCc1cccc(F)c1 |  | inactive
COc1ccc(C(=O)Cn2c(=N)n(C)c3ccccc32)cc1 |  | inactive
CCn1c(CNC(C)=O)nnc1SCC(=O)c1ccc(Br)cc1 |  | inactive
CCN(c1ccccc1)S(=O)(=O)c1ccc(C(=O)NNC(=O)c2ccccc2F)cc1 |  | inactive
CC(C)CN(C(=O)CN1CCN(S(=O)(=O)c2ccccc2)CC1)c1c(N)n(CC(C)C)c(=O)[nH]c1=O |  | inactive
CN(C(=O)CSc1nnc(N)s1)c1c(N)n(Cc2ccccc2)c(=O)[nH]c1=O | 7.43% (inactive) | 
Cc1cccc(N2CCN(CC(=O)Nc3nccs3)CC2)c1C | 3.38% (inactive) | 
COC(=O)CSc1nnc(CNC(=O)c2ccccc2OC)n1-c1ccc(OC)cc1 | 2.73% (inactive) | 
CS(=O)(=O)N1CCCC(C(=O)NCCCN2CCC(Cc3ccccc3)CC2)C1 (stereo not drawn) | 3.41% (inactive) | 
O=C1C2C3CC(C(Br)C3Br)C2C(=O)N1c1ccccn1 (stereo not drawn) | 1.35% (inactive) | 
CCOc1ccc2nc(N3CCCC(C(=O)NCCCN4CCOCC4)C3)sc2c1 (stereo not drawn) |  | inactive
COc1cc(OC)c2ccc(=O)oc2c1C(CCN1CCCC(C)C1)c1ccc2c(c1)OCO2 (stereo not drawn) | 0.82% (inactive) | 
O=C1C(Cc2ccccc2)SC(=Nc2ccccc2)N1c1ccccc1 (stereo not drawn) | 0.68% (inactive) | 
COc1ccc2[nH]c(C(=O)O)c(CCN3C(=O)c4cccc([N+](=O)[O-])c4C3=O)c2c1 |  | inactive

SMILES | inhibition | outcome
COc1ccc2nc(NNC(=O)c3cc(=O)c4ccccc4o3)sc2c1 | 19% (inactive) | 
Cc1ccc2cc3c(NC(=O)c4cccnc4)nn(C)c3nc2c1 | 18.2% (inactive) | 
O=C1C2CCCN2C(c2ccccc2)N1c1nccs1 (stereo not drawn) | 17.1% (inactive) | 
O=C1NN(c2cccc(Br)c2)C(=O)/C1=C\c1ccccc1 |  | inactive
CCCCc1cc(=O)oc2cc(OCC(=O)N(CC)CC)c(Cl)cc12 |  | inactive
Cc1ccccc1C(=O)NCC(=O)OC(C)C(=O)NC(C)CCc1ccccc1 (stereo not drawn) | 5.77% (inactive) | 
O=C(Nc1cccc(OC(F)(F)F)c1)c1ccc(Br)o1 | 20.9% (inactive) | 
CC(C)(C)n1nc2c(c1NC(=O)c1ccc(Br)o1)CS(=O)C2 (stereo not drawn) | 9.55% (inactive) | 
Cc1cc(C)c2nc(SCC(=O)NCCN3C(=O)CSC3=O)cc(C)c2c1 |  | inactive
CCN(CC)CCNC(=O)Cc1c(C(=O)O)n(C)c2ccccc12 | 10.8% (inactive) | 
COc1ccc(NC(=O)CN2CCC(C(N)=O)CC2)cc1 | 0.68% (inactive) | 
O=c1cc(CO)oc(C(Nc2ccccn2)c2ccc(F)cc2)c1O (stereo not drawn) | 16.2% (inactive) | 
OCCNc1ccc(Cl)cc1 | 6.08% (inactive) | 
O=C(c1ccco1)N1CCN=C1SCc1cccc(Cl)c1 | 6.08% (inactive) | 
O=C(c1ccco1)N1CCN(C(=O)c2cn(-c3ccccc3)nc2-c2ccccc2)CC1 | 6.6% (inactive) | 
CC(C)(C)c1cc(C(C)(C)C)cc(S(=O)(=O)CCc2ccccn2)c1 | 3.41% (inactive) | 
C#CC(=O)N(c1cc(OC)ccc1OC)C(C(=O)NC1CCCC1)c1cccs1 (stereo not drawn) | 5.41% (inactive) | 
CCOC(=O)Nc1nnc(-c2ccccc2OC)s1 | 2.73% (inactive) | 
COc1ccccc1-c1c(C)[nH]n2c(=O)c(Cc3ccccc3)c(C)nc12 |  | inactive
O=C(O)Cn1c(SC2CCCCC2)nc2ccccc21 | 0.68% (inactive) | 
Cc1nn(Cc2ccc(Cl)cc2)c(C)c1NC(=O)c1cc(-c2ccc3c(c2)OCO3)on1 |  | inactive
Cc1cc(C)cc(NC(=O)CN2CCC(NC(=O)Cc3ccccc3)CC2)c1 |  | inactive
